# PubChem BioAssay
# Where “and” joins values, the source holds several entries; their conditions need not be identical. Equal entries are not always repeated. Some structures have more than one record in an assay (separate samples or runs), and their calls can disagree. Calls of active or inactive are those of the source. Cut-off read from the data, not from the text of the source, unless noted: active = inhibition above about 80%; inactive = the rest.
# Tests used:
# [1] = growth inhibition, single agent or in combination, cell-based, chromothripsis tumors, cisplatin or BGB combos (AID 1671449); conditions: LFS_MB_P medulloblastoma cells;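 note: cells exposed for 96 hours; 0% = vehicle DMSO and 100% = killing by high DMSO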
# [2] = growth inhibition, single agent and combos, cell-based, chromothripsis tumors, cisplatin or BGB combos (AID 1671450); conditions: HDN33 neuroblastoma cells, stronger effect = higher value;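 note: cells exposed to compound for four days; 0% = vehicle DMSO and 100% = cell killing by high DMSO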
# [3] = growth inhibition, single agents and combos, ICB984, cell-based, cisplatin or BGB combos, synergistic combos for chromothripsis tumors (AID 1671451; call rule not given here;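 note: cells exposed for 96 hours before readout; 0% = vehicle DMSO and 100% = killing by high DMSO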); conditions: ICB984 medulloblastoma cells, drug combinations, stronger effect = higher value
# [4] = growth inhibition, single agents and combos, LFS_MB_1R, cell-based, cisplatin or BGB combos, synergistic combos for chromothripsis tumors (AID 1671452); conditions: LFS_MB_1R medulloblastoma cells, stronger effect = higher value;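 note: cells exposed for 96 hours before readout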
# [5] = growth inhibition, single agents and combos, HTB85, cell-based, BGB or cisplatin IC20 combos, synergistic combos for chromothripsis tumors (AID 1671453); conditions: HTB85 osteosarcoma cells, drug combinations, stronger effect = higher value;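 note: cells exposed for 96 hours before readout; 0% = vehicle DMSO and 100% = high DMSO killing control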
# [6] = growth inhibition, single agents and combos, CRL2098, cell-based, BGB or cisplatin IC20 combos, synergistic combos for chromothripsis tumors (AID 1671454); conditions: CRL2098 osteosarcoma cells, drug combinations, stronger effect = higher value;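 note: cells exposed for 96 h before readout; 0% = vehicle DMSO and 100% = killing by high DMSO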
# [7] = growth inhibition, single agents and combos, HD-MB03, cell-based, BGB or cisplatin IC20 combos, synergistic combos for chromothripsis tumors (AID 1671455; in the data active = inhibition above about 83%;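 note: 0% = vehicle DMSO and 100% = high DMSO as cytotoxic control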); conditions: HD-MB03 medulloblastoma cells, stronger effect = higher value
# [8] = growth inhibition, single agents and combos, UWB1.289, cell-based, BGB or cisplatin combos, synergistic combos for chromothripsis tumors (AID 1671456); conditions: UWB1.289 ovarian carcinoma cells, stronger effect = higher value;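 note: cells exposed to compound for four days; 0% = vehicle DMSO and 100% = killing by high DMSO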
# [9] = growth inhibition, single agents and combos, LFS_MB_2R, cell-based, cisplatin combos, synergistic combos for chromothripsis tumors (AID 1671457); conditions: LFS_MB_2R medulloblastoma cells, stronger effect = higher value;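 note: cells exposed to compound for four days before readout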
# [10] = growth inhibition, MDA-MB-436, cell-based, BGB or cisplatin combos, synergistic combos for chromothripsis tumors (AID 1671458; call rule not given here;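 note: cells exposed for 96 hours; 0% = vehicle DMSO and 100% = killing by high DMSO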); conditions: MDA-MB-436 breast carcinoma growth inhibition, drug combinations, stronger effect = higher value
# [11] = UWB1.289_BRCA1 ovarian cancer growth, cell-based, BGB or cisplatin combinations (AID 1671459); conditions: UWB1.289 BRCA1 ovarian carcinoma, drug combinations, stronger effect = higher value
# [12] = drug combination toxicity in non-malignant astrocytes – cell-based, BGB or cisplatin IC20 combos, cytotoxicity control for chromothriptic childhood tumor combination screen (AID 1671460); conditions: Human astrocytes, viability inhibition, drug combinations, at 0.5 µM, stronger effect = higher value;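 note: cells exposed to compounds for 96 hours before viability readout; 0% = vehicle and 100% = killing control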
# [13] = BT084 cell growth, single and combined drugs, ICGC_MB145, cisplatin and BGB IC40 combos (AID 1671461); conditions: BT084 medulloblastoma cells, drug combinations, stronger effect = higher value;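 note: cells exposed to drugs for 96 hours; 0% = vehicle DMSO and 100% = high DMSO full killing control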
# [14] = RCMB18 cell growth, single agent and combined, cisplatin and BGB IC40 combos (AID 1671462); conditions: RCMB18 medulloblastoma cells, stronger effect = higher value;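 note: cells exposed to compound for four days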
# [15] = CRL1545 cell growth, single agent and combined, cisplatin and BGB IC20 combos (AID 1671464); conditions: CRL1545 osteosarcoma cells, stronger effect = higher value;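 note: cells exposed to compound for 96 hours before readout; 0% = vehicle DMSO and 100% = high DMSO killing control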
# [16] = measured here: combination with BGB IC40, at 0.05 µM
# [17] = measured here: with BGB IC20 combination, at 0.5 µM
# [18] = measured here: with cisplatin IC20 combination, at 0.5 µM
# [19] = measured here: combination with cisplatin, at 0.5 µM
# [20] = measured here: combination with cisplatin, at 5 µM
smiles,measurement,setting,value
O=c1[nH]c(=O)n(C2CC(O)C(CO)O2)cc1F (stereo not drawn),inhibition,"[1]; at 0.5 µM, stronger effect = higher value",-20.6% (inactive) and -34.4% (inactive)
same,inhibition,"[1]; measured here: combination with BGB IC20, at 0.005 µM",-20.3% and -26.1%
same,inhibition,"[1]; measured here: combination with BGB IC40, at 0.005 µM",-43.8% and -18.6%
same,inhibition,[1]; [16],-14.2% and -19.6%
same,inhibition,"[1]; measured here: combination with cisplatin, at 0.5 µM, stronger effect = higher value",-24.9% and -48.9%
same,inhibition,"[1]; measured here: combination with cisplatin, at 5 µM, stronger effect = higher value",-34.2% and -34.5%
same,inhibition,"[2]; BGB combo, at 5 µM",90.8% and 95.2%
same,inhibition,[2]; at 0.5 µM,75% (inactive) and 78.5% (inactive)
same,inhibition,"[2]; cisplatin combo, at 5 µM",63% and 78%
same,inhibition,[2]; [17],72.2% and 74.3%
same,inhibition,[2]; [18],71.3% and 78.7%
same,inhibition,"[2]; single agent, at 5 µM",78.6% and 88.5%
same,inhibition,"[3]; BGB IC20 combo, at 0.005 µM",-21.6% and 13.5%
same,inhibition,"[3]; BGB IC40 combo, at 0.005 µM",-12.3% and -34.3%
same,inhibition,"[3]; BGB IC40 combo, at 0.05 µM",-9.05% and -30.1%
same,inhibition,[3]; at 0.5 µM,-17.5% (inactive) and -17.1% (inactive)
same,inhibition,"[3]; cisplatin combo, at 0.05 µM",-9.05% and -34.7%
same,inhibition,"[3]; cisplatin combo, at 0.5 µM",-15.5% and -22.4%
same,inhibition,"[3]; cisplatin combo, at 5 µM",-14.7% and -40.3%
same,inhibition,"[3]; measured here: 5 uM single agent, at 5 µM",-2.45% and 14.3%
same,inhibition,[4]; at 0.5 µM,-19.6% (inactive) and -23.9% (inactive)
same,inhibition,[4]; [16],8.22% and -31%
same,inhibition,[4]; [19],23.3% and -25.8%
same,inhibition,[4]; [20],-7.39% and -26.1%
same,inhibition,[5]; at 0.5 µM,-24.9% (inactive) and 12.1% (inactive)
same,inhibition,"[5]; measured here: with BGB IC20, at 0.5 µM",-52.4% and -21.4%
same,inhibition,"[5]; measured here: with BGB IC20, at 5 µM",5.67% and -8.07%
same,inhibition,"[5]; measured here: with cisplatin IC20, at 0.5 µM",-22.6% and 15.4%
same,inhibition,"[5]; measured here: with cisplatin IC20, at 5 µM",14% and 12.8%
same,inhibition,"[5]; single agent, at 5 µM",12% and 38.7%
same,inhibition,[6]; at 0.5 µM,-50.2% (inactive) and -54% (inactive)
same,inhibition,"[6]; measured here: combination with BGB at IC20, at 0.5 µM",-11.9% and -25.4%
same,inhibition,"[6]; measured here: combination with cisplatin at IC20, at 0.5 µM",-87.1% and -79.9%
same,inhibition,[7]; at 0.5 µM,75.2% (inactive) and 82.3% (active)
same,inhibition,"[7]; measured here: combo with BGB at IC20, at 0.5 µM",72.8% and 77.8%
same,inhibition,"[7]; measured here: combo with cisplatin at IC20, at 0.5 µM",79.4% and 87.9%
same,inhibition,[8]; at 0.5 µM,11% (inactive) and 22.1% (inactive)
same,inhibition,"[8]; measured here: inhibition with BGB combination, at 0.05 µM",-37.3% and -7.93%
same,inhibition,"[8]; measured here: inhibition with cisplatin combination, at 0.05 µM",-10.2% and -15.2%
same,inhibition,[9]; at 0.5 µM,-6.08% (inactive) and -22.6% (inactive)
same,inhibition,[9]; [19],-26% and -30.3%
same,inhibition,[9]; [20],-20.5% and -22.8%
same,inhibition,[10]; at 0.5 µM,39.9% (inactive) and 54.5% (inactive)
same,inhibition,"[10]; measured here: BGB combination, at 0.5 µM",12.4% and 36%
same,inhibition,"[10]; measured here: BGB combination, at 5 µM",22.9% and 47.8%
same,inhibition,"[10]; measured here: cisplatin combination, at 0.5 µM",44% and 56.3%
same,inhibition,"[10]; measured here: cisplatin combination, at 5 µM",73% and 86.7%
same,inhibition,"[11]; BGB combination, concentration series, at 5 µM",17.5% and 50.3%
same,inhibition,[11]; at 0.5 µM,15.2% (inactive) and 29.3% (inactive)
same,inhibition,"[11]; cisplatin combination, concentration series, at 5 µM",55.7% and 77.6%
same,inhibition,[12],17.4% (inactive) and 30.8% (inactive)
same,inhibition,[12]; measured here: combo with BGB IC20,14.4% and 24.7%
same,inhibition,[12]; measured here: combo with cisplatin IC20,5.72% and 15.6%
same,inhibition,[13]; at 0.5 µM,-20.4% (inactive) and -2.18% (inactive)
same,inhibition,"[13]; cisplatin combination, at 0.5 µM",-4.33% and -24.2%
same,inhibition,"[13]; cisplatin combination, at 5 µM",-24.6% and 6.37%
same,inhibition,"[13]; measured here: BGB IC40 combination 0.05 uM, at 0.05 µM",-0.925% and 1.52%
same,inhibition,"[13]; single agent, at 5 µM",-4.53% and -3.71%
same,inhibition,[14]; at 0.5 µM,-3.13% (inactive) and -17.8% (inactive)
same,inhibition,"[14]; cisplatin combo, at 5 µM",11.8% and 9.06%
same,inhibition,"[14]; measured here: BGB IC40 combination, at 0.05 µM",-3.94% and -12.9%
same,inhibition,[14]; [19],1.15% and 0.687%
same,inhibition,"[14]; single agent, at 5 µM",-14.6% and -9.12%
same,inhibition,[15]; at 0.5 µM,30.4% (inactive) and 66.8% (inactive)
same,inhibition,[15]; [17],10.3% and 56.4%
same,inhibition,[15]; [18],40.5% and 71.6%
same,inhibition,"[15]; single agent, at 0.05 µM",7.06% and 11.7%
same,inhibition,"[15]; single agent, at 5 µM",91.4% and 96.1%
